Data reported in the supplement of paper PMC6555819.

What was measured:
Test in all cases: PBM binding z-score (relative to random genomic background probes); higher = stronger binding; sequences stand for … in GC…GCGATTGACAGCGTAGAATGAAGG
[1] = tested on: FXR:RXRa (NR concentration 270 nM, RXRa partner concentration 90 nM)
Outline: (§1)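 Probes were double-stranded and carried 34-nt variable regions with direct-repeat seeds, single-nucleotide variants, half-site ablations and random human genomic background sequences, printed on custom Agilent 4×180K protein-binding microarrays. Arrays were incubated 1 h with ligand-free nuclear receptor dimers in PBS pH 7.4, 2% milk, 0.02% Triton X-100, 1 mM DTT, 0.2 mg/mL BSA and 0.4 mg/ml salmon testes DNA. Antibodies against each partner (one per run) detected binding, and scanned fluorescence was regression-normalized. Binding z-scores use the random background probes as reference.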

[2] = tested on: LXRa homodimer (NR concentration 270 nM)
Outline: as §1

[3] = tested on: LXRb homodimer (NR concentration 270 nM)
Outline: as §1

[4] = tested on: PPARg:RXRa (NR concentration 180 nM, RXRa partner concentration 90 nM)
Outline: as §1

[5] = tested on: PPARg:RXRa 270nM:90nM, anti-RXR (NR concentration 270 nM, RXRa partner concentration 90 nM)
Outline: as §1

[6] = tested on: PPARg:RXRa 30nM:10nM, anti-RXR (NR concentration 30 nM, RXRa partner concentration 10 nM)
Outline: as §1

[7] = tested on: PPARg:RXRa 90nM:30nM, anti-RXR (NR concentration 90 nM, RXRa partner concentration 30 nM)
Outline: as §1

[8] = tested on: PPARg:RXRa DBDmut IVT, anti-RXR (DBD mutation: RXRa K156A/R161A, NR concentration 270 nM, RXRa partner concentration 90 nM)
Outline: as §1

[9] = tested on: LXRa:RXRa (NR concentration 270 nM, RXRa partner concentration 90 nM)
Outline: as §1

[10] = tested on: PPARa:RXRa (NR concentration 270 nM, RXRa partner concentration 90 nM)
Outline: as §1

Row | Sequence | PBM binding z-score [1] | PBM binding z-score [2] | PBM binding z-score [3] | PBM binding z-score [4] | PBM binding z-score [5] | PBM binding z-score [6] | PBM binding z-score [7] | PBM binding z-score [8] | PBM binding z-score [9] | PBM binding z-score [10]
1 | TGTCAATGTTCAAAGGTAACGTAAGTATCCACAC | 0.202 | -0.216 | 0.283 | 2.34 | 3.47 | 1.61 | 3.32 | -0.214 |  | 
2 | ATATGTAGGTTACATCCGGGTCATCCAGGCTATG | 1.91 | 1.67 | 0.838 | 6.12 | 5.21 | 2.47 | 4.55 | 7.32 |  | 
3 | TAGCCTAGGTTATGGGCCAGTATACCACGCGAAC | -0.238 | -0.332 | -0.441 | 0.643 | 0.89 | -0.0157 | 0.388 | 0.121 |  | 
4 | TAGCCTAGGTCATTCAGGGGCCAGCATAGAAAGC | 4.87 | 0.45 | 0.706 | 2.37 | 2.62 | 0.723 | 1.28 | 2.03 |  | 
5 | AGTCAAAGTTCATCTAGGTCACGTAAGATATGCT | 7.54 | 7.38 | 2.1 | 7.93 | 7.25 | 4.56 | 6.61 | 3.49 |  | 
6 | CTCGAAAGGTCGTGCTCAGATGAGTATACCAAAC | 5.4 | 0.0537 | 0.486 | 2.71 | 3.42 | 0.769 | 2.09 | 0.422 |  | 
7 | GTTACAGGGTCAAGGCCAGAGTACGCGTATTGAT | 6.43 | 0.317 | 0.463 | 5.4 | 5.66 | 2.09 | 4.49 | 3.09 |  | 
8 | TCTCGGAGGACACAAAGGTCAGAGCTTTCCAGAG | 3.05 | 2.17 | -0.2 | 3.27 | 4.43 | 3.16 | 4.07 | 1.57 |  | 
9 | CCTACTGGGCCGTTCAGAGGTCATTGATCATATG | 2.45 | 5.59 | 0.189 | 1.33 | 2.48 | 0.658 | 1.67 | 1.34 |  | 
10 | TCTAGTTGGTCACGGAGGTCCCACACGACGGGTA | -0.177 | 0.0478 | -0.115 | 0.739 | 1.93 | 3.06 | 2.25 | 1.68 |  | 
11 | AATACAGGGTGACTAGGCCAGAGTAGGTACGAAT | 0.201 | 0.00715 | -0.0758 | 2.6 | 2.06 | 0.461 | 1.08 | 2.23 |  | 
12 | AGAATGAGATTACCAAAGATCAGGGAAACGCTTG | -0.562 | -0.342 | -0.574 | 0.538 | -0.216 | -0.00239 | 0.0878 | -0.34 |  | 
13 | ATCGAAAGGTCCAAGGTGAGTATACCCACCCGAA | 0.219 | -0.213 | 0.175 | 1.01 | 0.802 | 0.219 | 0.627 | -0.563 |  | 
14 | TCTTGTAGATCGATAGAGGTTAAGAAAGTGCGCT | 0.392 | -0.317 | -0.0814 | -0.159 | 1.66 | 2.48 | 1.93 | 0.891 |  | 
15 | CGAACTAGGTCATCCAGGTCAGTGAATACATTGA | 5.02 | 1.02 | -0.0563 | 7.77 | 6.49 | 4.46 | 6.24 | 8.34 |  | 
16 | CCTACTGGGCCATTCAGAGGGCATTGATCATATG | -0.338 | 0.468 | -0.759 | 0.602 | 0.565 | -0.432 | -0.127 | 4.54 |  | 
17 | AGTCAAAGTTCATCTAGGTAACATAAGATATGCT | 6.39 | 5.61 | 2.08 | 6.9 | 6.54 | 3.85 | 5.76 | 1.1 |  | 
18 | CGTCAAAGTTCAACTGAGGTAACGTAAAGCACGC | 7.32 | 5.02 | 2 | 5.04 | 5.58 | 2.33 | 4.11 | 0.26 |  | 
19 | CGTCAAAGTTCAACTAAGGTTACGTAAAGCACGC | 7.19 | 6.3 | 2.31 | 5.53 | 5.55 | 2.42 | 4.33 | 0.789 |  | 
20 | AATACAGGGTCATCTTAGGCCAGAGTACGCACAG | 7.35 | 2.36 | 1.74 | 6.19 | 5.79 | 2.46 | 4.59 | 2.7 |  | 
21 | CAAAATAGGTCACCGGAAGGTCAAAGTCCGCATG | 7.48 | 5.46 | 1.73 | 9.14 | 7.64 | 6.2 | 7.69 | 7.95 |  | 
22 | CCTACTGGGCCACTAAAGGTCATTGATTCAGTGA | 3.27 | 8.29 | 1.27 | 4.06 | 4.89 | 2.26 | 4.15 | 5.49 |  | 
23 | ATATGTAGGTTAGCTGAGGTCATTCAGACTAGGC | 5.29 | 6.24 | 1.12 | 5.21 | 4.91 | 2.35 | 4.11 | 6.93 |  | 
24 | CCTTACGGGTCACTCCAGGTCATAGCATCGGAGT | 5.36 | 7.03 | 0.548 | 4.38 | 4.54 | 1.86 | 3.2 | 2.73 |  | 
25 | ATCGAAAGGTCGAAGGTGAGCATACCCACCCGAA | 4.19 | 0.288 | 0.758 | 5.08 | 5.08 | 2.36 | 4.36 | 0.147 |  | 
26 | TCTTGTAGGTCAATAGAGGTTAAGAAAGTGCGCT | 4.77 | 3.93 | 1.17 | 6.67 | 5.94 | 4.32 | 5.5 | 7.07 |  | 
27 | TCTAGTGGGTCAAAGGTCACACACTCGAAATGCG | 7.63 | 3.93 | 1.59 |  | 11.1 | 12.2 | 12.6 | 7.68 |  | 
28 | GATACAGGGTCAAGGTCAGAGTACGCGTATTGAT |  | 1.48 | 0.776 | 7.68 | 6.67 | 4.07 | 5.8 | 2.93 | 5 | 5.88
29 | ATCGAAAGGTCGACGAGGTGAGTAAACACCGTTT |  | 0.0172 | 0.228 | 2.6 | 3.59 | 1.02 | 2.3 | 0.114 | 3.58 | 4.51
